# Screening data (PubChem BioAssay)
# nsP2pro inh – inhibitors of chikungunya virus nsP2 protease; AID 1964107; FRET peptide cleavage, nsP2pro, fluorescence 1 h; Q8JUX6; 31,000 compounds, 1.1% hits; Potency, µM (top dose mostly 24.9 µM), inactives show top-dose activity change, negative = inhibition, actives largely listed as inhibitors; further: nearly all actives have a fitted effect of over 60% in size
#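 Recombinant nsP2pro (150 nM) was preincubated with compound 15 min at room temperature in 10 mM Tris-HCl pH 8.0, 0.01% Tween 20. Peptide 2 FRET substrate (2.5 uM) was then added and fluorescence read after 1 h. Seven-point series, up to 25 uM.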
# CHIKV nsP2 cell – secondary cell-based test for CHIKV nsP2 protease inhibitors. shares compounds with nsP2pro inh. cell-based CHIKV nsP2 protease reporter assay. Potency, µM (highest dose often 51.1 µM), inactives show at the top dose activity change, negative = inhibition, hits mostly inhibitors. 450 compounds, 10% hits; further: nearly all actives have a fitted effect of over 70% in size
# CHIKV NSP2 FL – full-length CHIKV NSP2 protease inhibition, selectivity; shares compounds with nsP2pro inh; Full-length CHIKV NSP2 protease enzymatic counterscreen; 410 compounds, 39% hits; Potency, µM (titrated, usually from 50.7 µM), without a hit: top-dose activity change, negative = inhibition, most hits filed as inhibitors; further: nearly all actives have a fitted effect of over 65% in size
# Furin counterscr – human furin inhibition, counterscreen for nsP2pro inhibitors; 410 compounds, 6% hits; shares compounds with nsP2pro inh; Potency, µM (doses to about 50.6 µM), without a hit: top-dose activity change, negative = inhibition, hits mostly inhibitors; Recombinant human furin enzymatic counterscreen, fluorogenic substrate
# Target sequence (P09958 whole entry, looked up): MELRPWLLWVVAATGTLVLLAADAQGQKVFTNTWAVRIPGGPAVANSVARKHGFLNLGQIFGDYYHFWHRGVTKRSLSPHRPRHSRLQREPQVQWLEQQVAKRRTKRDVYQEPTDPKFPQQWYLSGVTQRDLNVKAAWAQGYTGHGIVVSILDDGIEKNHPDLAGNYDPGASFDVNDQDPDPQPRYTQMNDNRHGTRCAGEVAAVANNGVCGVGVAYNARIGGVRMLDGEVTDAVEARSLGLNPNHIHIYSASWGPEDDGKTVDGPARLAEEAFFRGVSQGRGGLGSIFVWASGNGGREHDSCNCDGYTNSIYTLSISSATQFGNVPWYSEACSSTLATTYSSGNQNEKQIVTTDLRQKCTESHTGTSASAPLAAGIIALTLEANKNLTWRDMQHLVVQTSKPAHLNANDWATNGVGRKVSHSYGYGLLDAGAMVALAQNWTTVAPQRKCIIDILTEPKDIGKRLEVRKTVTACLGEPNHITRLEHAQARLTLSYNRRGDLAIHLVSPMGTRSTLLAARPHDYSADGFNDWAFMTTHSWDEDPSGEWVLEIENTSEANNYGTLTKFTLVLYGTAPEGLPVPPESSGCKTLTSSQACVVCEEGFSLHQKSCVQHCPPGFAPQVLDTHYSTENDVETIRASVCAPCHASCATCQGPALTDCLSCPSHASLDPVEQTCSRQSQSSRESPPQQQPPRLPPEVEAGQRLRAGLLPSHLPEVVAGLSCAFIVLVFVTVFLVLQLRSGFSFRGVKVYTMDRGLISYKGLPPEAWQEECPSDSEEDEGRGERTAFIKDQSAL
# nsP2 NS23 pep – nsP2pro inhibition on native NS2/3 peptide substrate | shares compounds with nsP2pro inh | Purified CHIKV nsP2 protease, endogenous NS2/3 peptide cleavage | Potency, µM (doses to about 51 µM), inactives show top-dose activity change, negative = inhibition, hits mostly inhibitors | 410 compounds, 34% hits | AID 1964103; further: nearly all actives have a fitted effect of over 55% in size
# Papain counter – papain protease inhibition, counterscreen for nsP2pro inhibitors | shares compounds with nsP2pro inh | AID 1964104 | 410 compounds, 5% hits | Potency, µM (titrated, usually from 51 µM), inactives show at the top dose activity change, negative = inhibition, most hits filed as inhibitors | purified papain protease activity, enzymatic inhibition
# nsP2pro conf qHTS – confirmation of CHIKV nsP2 protease inhibitors; AID 1964105; CHIKV nsP2 protease enzymatic activity, qHTS; 410 compounds, 43% hits; shares compounds with nsP2pro inh; Potency, µM (top dose mostly 25.5 µM), for inactives: top-dose activity change, negative = inhibition, usual class: inhibitors; further: nearly all actives have a fitted effect of over 75% in size
# HCV NS3 4A cs – inhibits HCV NS3/4A protease in an nsP2pro selectivity counterscreen. shares compounds with nsP2pro inh. HCV NS3/4A protease biochemical counterscreen. Potency, µM (titrated, usually from 50.9 µM), usual class: inhibitors. 410 compounds, 20% hits; further: nearly all actives have a fitted effect of over 55% in size
# The depositor's hits bear a star; i = inactive; ? = inconclusive; · = no result shown; ! = not active in a repeat; [ ] = dose if it differs, or a comment. Only a selection was taken, and hits are over-represented in it overall. The call rests on the fitted dose curve. On the % scale 0 is the no-effect control and ±100 the full control effect; potency means the concentration at half of the fitted maximal effect.
SMILES,nsP2pro inh,CHIKV nsP2 cell,others
C=CCC/C=C/C#CCCCCCCCC[C@H]1C(=O)O[C@H](C)[C@@H]1O,?,?,CHIKV NSP2 FL=?;Furin counterscr=-8.7%[33.5 µM];nsP2 NS23 pep=-7.9%[33.5 µM];Papain counter=?;nsP2pro conf qHTS=?;HCV NS3 4A cs=i
O=C(NS(=O)(=O)c1ccc(Br)s1)c1ccc(Cl)cc1Cl,-17.9%,·,
CC1(C)O[C@H]2CC(=O)OC[C@@]23C1=C(O)C(=O)[C@]1(C)C3CC[C@@]2(C)[C@H](c3ccoc3)OC(=O)[C@H]3O[C@]321 (stereo partly specified),?,-0.2%[17.6 µM],CHIKV NSP2 FL=-7.2%[17.3 µM];Furin counterscr=-2.6%[17.3 µM];nsP2 NS23 pep=i;Papain counter=-13.2%[17.2 µM];nsP2pro conf qHTS=9.6%[8.62 µM];HCV NS3 4A cs=?
CCCCC(C)(O)CC=C[C@H]1[C@H](O)CC(=O)[C@H]1CCCCCCC(=O)OC (stereo partly specified),1.4%,·,
Cc1nn(-c2ccc(C(F)(F)F)cc2)c(C)c1[C@@H]1C=C[C@@H](NC(=O)NC(C)C)C1,1.41µM*,2.11µM*,CHIKV NSP2 FL=-4.3%;Furin counterscr=14.9µM*;nsP2 NS23 pep=18.8µM*;Papain counter=-1.0%;nsP2pro conf qHTS=2.59µM*;HCV NS3 4A cs=11.9µM*
O=[S+]([O-])(Nc1ccc(N2CCNCC2)cc1)c1ccc(NCc2cccc(Cl)c2O)cc1,i,·,
C[C@@H]1C[C@H](O)/C=C/[C@H](O)[C@@H](O)CC(=O)O1,-17.3%,·,
CCCCN1C(=O)c2ccccc2C1=O,-6.7%,·,
COc1ccc2c(c1)[nH]c1c(C)nccc12,-7.4%,·,
COc1ccc2c(c1)C=C1Cn3c-2c(C2CCCCC2)c2ccc(cc23)C(=O)NS(=O)(=O)N(C)CCOCCN(C)C1=O,124.0%,·,
CCOC(=O)c1cccc(CNc2ccc(N(C)C(=O)Nc3ccccc3)cc2)c1,?,?,CHIKV NSP2 FL=-12.9%;Furin counterscr=-11.3%;nsP2 NS23 pep=-7.5%;Papain counter=?;nsP2pro conf qHTS=-3.2%;HCV NS3 4A cs=i
O=C(Nc1ccccc1)N[C@H]1CO[C@H]2[C@@H]1OC[C@@H]2Nc1nccc(-c2cccs2)n1,50.0%[39.2 µM],·,
C=C1C(=O)O[C@@H]2C[C@]3(C)[C@@H](CCC(C)=O)[C@@H]3C[C@H]12,16.9%,·,
Cc1ccc(CSc2ncc(Cl)c(C(=O)NCc3ccccc3)n2)cc1,23.7%,·,
O=C1C(Cl)=C(N2CCOCC2)C(=O)N1c1ccc(Cl)c(Cl)c1,?,?,CHIKV NSP2 FL=?;Furin counterscr=-11.2%[17.3 µM];nsP2 NS23 pep=?;Papain counter=?;nsP2pro conf qHTS=3.1µM*;HCV NS3 4A cs=i
CCC(C)/C=C(C)/C=C/C1=CC2=CC(=O)C3(C)OC(C)(O)C(C(=O)OC)C3C2=CO1 (stereo unspecified),?,-3.5%[17.6 µM],CHIKV NSP2 FL=-14.6%[17.3 µM];Furin counterscr=-8.9%[17.3 µM];nsP2 NS23 pep=-10.7%[17.2 µM];Papain counter=4.3%[17.2 µM];nsP2pro conf qHTS=?;HCV NS3 4A cs=i
CCOC(=O)c1ccc(OCCN2C[C@H](O)[C@@H](O)[C@H](O)[C@H]2CO)cc1,?,-3.9%[17.6 µM],CHIKV NSP2 FL=?;Furin counterscr=14.2µM*;nsP2 NS23 pep=-15.5%[17.2 µM];Papain counter=-14.2%[17.2 µM];nsP2pro conf qHTS=?;HCV NS3 4A cs=i
CCC(C)/C=C(C)/C=C/C1=CC2=C(Cl)C(=O)C(C)(OC(C)=O)C(=O)C2=CO1 (stereo unspecified),?,-14.2%[33.5 µM],CHIKV NSP2 FL=?;Furin counterscr=-18.6%[33.5 µM];nsP2 NS23 pep=?;Papain counter=?;nsP2pro conf qHTS=?;HCV NS3 4A cs=i
Cc1cc2ncc(C(=O)NCc3ccccc3Cl)cn2n1,-1.4%[39.2 µM],·,
O=C(Nc1ccc(-c2nc3ccccc3[nH]2)cc1)c1ccc(Cl)c(Cl)c1,-17.7%,·,
CN(C)C(=S)SSC(=S)N(C)C,2.79µM*,25.1µM*,CHIKV NSP2 FL=9.19µM*;Furin counterscr=-11.0%;nsP2 NS23 pep=9.19µM*;Papain counter=-10.6%;nsP2pro conf qHTS=1.59µM*;HCV NS3 4A cs=i
CC(C)=CCC1C(=O)N(c2ccccc2)N(c2ccccc2)C1=O,-4.3%,·,
Cc1cccc(-c2csc3ncnc(Sc4nnnn4C)c23)c1,i,·,
CCn1c(=O)cc(OCC(=O)NCc2ccccc2OC)c2ccccc21,-7.5%,·,
Cc1sc2c(c1C)c(=O)n(Cc1ccccc1)c(=O)n2Cc1ccc(F)cc1,-12.6%,·,
SMILES,nsP2pro inh,CHIKV nsP2 cell,others
CC(=O)N1CCN(c2ccc(C(=O)N3CCN(Cc4ccccc4)CC3)nn2)C(=O)C1,3.55µM*,20.0%,CHIKV NSP2 FL=7.3µM*;Furin counterscr=-13.1%;nsP2 NS23 pep=14.6µM*;Papain counter=-3.6%;nsP2pro conf qHTS=7.98µM*;HCV NS3 4A cs=5.17µM*
Oc1ccccc1-c1cc(C2=CCOCC2)c2cncn2c1,-5.3%[39.2 µM],·,
Cc1ccccc1Cn1c(C(=O)O)c(CNCc2cccc(F)c2)c2ccccc21,-27.6%,·,
CC(=O)c1c(C)cc(O)cc1O[C@@H]1O[C@H](CO)[C@@H](O)[C@H](O)[C@H]1O,53.7%,·,
Cc1ccnc(NC(=S)N2CCN(c3cc(C(F)(F)F)cc(C(F)(F)F)c3)CC2)c1,-19.7%,·,
CC[C@H]1OC(=O)C[C@@H](O)[C@H](C)[C@@H](OC2OC(C)C(O)C(N(C)C)C2O)[C@@H](CCN2CCCCC2)C[C@@H](C)C(=O)/C=C/C(C)=C/[C@@H]1CN1CCCCC1 (stereo partly specified),10.5%,·,
CN(C)CCCNc1c2ccccc2nc2c1[nH]c1ccccc12,12.1%,·,
CC(C)c1nccn1CCCNC(=O)c1ccc(-c2cccnc2)nc1,i,·,
COc1ccccc1OC1(C(=O)O)CCN(c2ncnc(C)c2C)CC1,0.3%,·,
Cc1cc(N[S+](=O)([O-])c2cc3c(cc2Cl)CCC(=O)N3)ccc1Br,i,·,
Cc1ccc(OCCn2c(CCNC(=O)c3ccccc3N)nc3ccccc32)cc1,4.47µM*,138.1%,CHIKV NSP2 FL=0.517µM*;Furin counterscr=20.6µM*;nsP2 NS23 pep=1.63µM*;Papain counter=-23.0%;nsP2pro conf qHTS=1µM*;HCV NS3 4A cs=0.517µM*
CCC(C)C(NC(=O)C(Cc1ccc(O)cc1)NC(=O)C(NC(=O)C(CCCN=C(N)N)NC(=O)C(N)CC(=O)O)C(C)C)C(=O)NC(Cc1cnc[nH]1)C(=O)N1CCCC1C(=O)O (stereo unspecified),-5.7%,·,
CS(=O)(=O)n1cc2c(n1)CN([C@H]1CO[C@H](c3cc(F)ccc3F)[C@@H](N)C1)C2,9.0%,·,
COC[C@H]1OC(=O)c2coc3c2[C@@]1(C)C1=C(C3=O)C2CCC(=O)[C@@]2(C)C[C@H]1OC(C)=O (stereo partly specified),9.88µM*,-0.9%,CHIKV NSP2 FL=-11.0%;Furin counterscr=-5.5%;nsP2 NS23 pep=-17.1%;Papain counter=-6.8%;nsP2pro conf qHTS=-25.0%;HCV NS3 4A cs=i
Cc1ccnc(NC(=S)N2CCc3cc(C(F)(F)F)ccc3C2)c1,i,·,
Cc1nc(-c2c3n(c(=O)n(Cc4ccccc4C(F)(F)F)c2=O)CCCCC3)no1,i,·,
CC1(C)OC(=O)CC(O)C2(C)C1CC(=O)C1(C)C2C(O)CC2(C)C(c3ccoc3)OC(=O)C3OC321 (stereo unspecified),?,9.9%[17.6 µM],CHIKV NSP2 FL=-18.8%[17.3 µM];Furin counterscr=-4.7%[17.3 µM];nsP2 NS23 pep=-9.8%[17.2 µM];Papain counter=-6.1%[17.2 µM];nsP2pro conf qHTS=-16.3%[8.62 µM];HCV NS3 4A cs=i
CC(=O)N1CCN(c2ccnc(-c3nnc(C)n3C3CCCCC3)c2)CC1,3.6%[39.2 µM],·,
C=C1C(=O)O[C@@H]2C[C@H](C)[C@@H]3CC(=O)C(C)=C3C[C@H]12,0.442µM*,?,CHIKV NSP2 FL=?;Furin counterscr=-6.7%;nsP2 NS23 pep=?;Papain counter=-2.8%;nsP2pro conf qHTS=?;HCV NS3 4A cs=i
CC(=O)[C@@]1(O)CC[C@H]2[C@@H]3CCC4=CC(=O)CC[C@@H]4[C@H]3CC[C@@]21C,-3.0%,·,
